Source: PubChem BioAssay AID1159580 (chemical genetic matrix, 2015)
Values joined by “and” are separate entries in the source; they are usually repeats but may differ in a detail not shown here. Equal values may be shown once. About 2,000 (36%) of roughly 5,500 compounds were called active. Roughly 18% stayed inconclusive and do not appear here. No stated cut-off is given here; in the data, active means normalized growth mostly below about 0.91 (no sharp cut-off); inconclusive means no clear call, values can overlap the other calls; inactive means mostly above about 0.92. The list shows a part of the results.

Assay: chemical genetic growth profiling, strain panel (AID 1159580);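 further: tested at 20 µM; growth read once vehicle control cultures reached saturation at 30 °C; 1 = growth at the plate median or of vehicle wells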
Conditions: growth OD
[1] = S. cerevisiae deletion strains, locus YAL013W, strain DEP1, stronger effect = lower value
[2] = S. cerevisiae deletion strains, locus YBR229C, strain ROT2, stronger effect = lower value
[3] = S. cerevisiae deletion strains, locus YDL101C, strain DUN1, stronger effect = lower value
[4] = S. cerevisiae deletion strains, locus YDR150W, strain NUM1, stronger effect = lower value
[5] = S. cerevisiae deletion strains, locus YEL061C, strain CIN8, stronger effect = lower value
[6] = S. cerevisiae deletion strains, locus YGR078C, strain PAC10, stronger effect = lower value
[7] = S. cerevisiae deletion strains, locus YHR030C, strain SLT2, stronger effect = lower value
[8] = S. cerevisiae deletion strains, locus YJR043C, strain POL32, stronger effect = lower value
[9] = S. cerevisiae deletion strains, locus YJR075W, strain HOC1, stronger effect = lower value
[10] = S. cerevisiae deletion strains, locus YLR039C, strain RIC1, stronger effect = lower value
[11] = S. cerevisiae deletion strains, locus YLR262C, strain YPT6, stronger effect = lower value
[12] = S. cerevisiae deletion strains, locus YMR263W, strain SAP30, stronger effect = lower value
[13] = S. cerevisiae deletion strains, locus YNL153C, strain GIM3, stronger effect = lower value
[14] = S. cerevisiae deletion strains, locus YNL322C, strain KRE1, stronger effect = lower value
[15] = S. cerevisiae deletion strains, locus YPL055C, strain LGE1, stronger effect = lower value
[16] = S. cerevisiae deletion strains, locus YPL241C, strain CIN2, stronger effect = lower value
[17] = S. cerevisiae strains, strain wild type, stronger effect = lower value

Measured: normalized growth

O/N=C(/CNC(c1ccccc1)(c1ccccc1)c1ccccc1)c1ccccc1
active: [7] 0.594
inactive: [1] 0.969 | [2] 0.977 | [3] 0.963 | [4] 0.9 | [5] 0.949 | [6] 0.987 | S. cerevisiae deletion strains, locus YHR087W, strain rtc3, stronger effect = lower value 1.01 | S. cerevisiae deletion strains, locus YJL187C, strain SWE1, stronger effect = lower value 0.97 | [8] 0.988 | [9] 1.02 | [10] 1.01 | S. cerevisiae deletion strains, locus YLR058C, strain SHM2 (second series), stronger effect = lower value 0.975 | S. cerevisiae deletion strains, locus YLR085C, strain ARP6, stronger effect = lower value 0.819 | [11] 1.02 | S. cerevisiae deletion strains, locus YML094W, strain GIM5, stronger effect = lower value 0.969 | S. cerevisiae deletion strains, locus YMR219W, strain ESC1, stronger effect = lower value 0.968 | [12] 0.999 | [13] 1.03 | S. cerevisiae deletion strains, locus YNL298W, strain CLA4 (second series), stronger effect = lower value 1 | [14] 0.985 | S. cerevisiae deletion strains, locus YNR030W, strain Alg12, stronger effect = lower value 0.976 | [15] 0.998 | [16] 0.964 | S. cerevisiae deletion strains, locus YPR135W, strain CTF4, stronger effect = lower value 0.758 | [17] 0.969

NCCCCNCCCN
inactive: [1] 1.01 and 0.954 | S. cerevisiae deletion strains, locus YAL040C, strain CLN3, stronger effect = lower value 0.977 | S. cerevisiae deletion strains, locus YBR021W, strain FUR4, stronger effect = lower value 1.11 | [2] 0.997 | S. cerevisiae deletion strains, locus YCL029C, strain bik1, stronger effect = lower value 0.95 | S. cerevisiae deletion strains, locus YCL061C, strain MRC1 (second series), stronger effect = lower value 0.982 | S. cerevisiae deletion strains, locus YDL035C, strain GPR1, stronger effect = lower value 1.02 | S. cerevisiae deletion strains, locus YDL074C, strain BRE1, stronger effect = lower value 0.98 | [3] 0.981 | S. cerevisiae deletion strains, locus YDL134C, strain PPH21, stronger effect = lower value 1.01 | S. cerevisiae deletion strains, locus YDL185W, strain tfp1, stronger effect = lower value 0.946 | S. cerevisiae deletion strains, locus YDL192W, strain arf1, stronger effect = lower value 0.983 | S. cerevisiae deletion strains, locus YDR101C, strain arx1, stronger effect = lower value 0.988 | [4] 0.978 and 1 | S. cerevisiae deletion strains, locus YDR162C, strain NBP2, stronger effect = lower value 0.998 | S. cerevisiae deletion strains, locus YDR318W, strain mcm21, stronger effect = lower value 0.987 | S. cerevisiae deletion strains, locus YDR363W, strain ESC2, stronger effect = lower value 0.971 | S. cerevisiae deletion strains, locus YDR388W, stronger effect = lower value 0.996 | S. cerevisiae deletion strains, locus YDR502C, strain sam2, stronger effect = lower value 1.01 | [5] 0.995 | S. cerevisiae deletion strains, locus YER002W, strain NOP16, stronger effect = lower value 0.991 | S. cerevisiae deletion strains, locus YER110C, stronger effect = lower value 0.979 | S. cerevisiae deletion strains, locus YER155C, strain BEM2, stronger effect = lower value 1.01 | S. cerevisiae deletion strains, locus YER167W, strain BCK2, stronger effect = lower value 1 | S. cerevisiae deletion strains, locus YGL078C, strain dbp3, stronger effect = lower value 0.981 | S. cerevisiae deletion strains, locus YGL086W, strain mad1, stronger effect = lower value 0.996 | S. cerevisiae deletion strains, locus YGL248W, strain PDE1, stronger effect = lower value 1 | [6] 0.972 | S. cerevisiae deletion strains, locus YGR135W, strain pre9, stronger effect = lower value 0.999 | S. cerevisiae deletion strains, locus YGR229C, strain SMI1, stronger effect = lower value 0.991 | S. cerevisiae deletion strains, locus YGR252W, strain gcn5, stronger effect = lower value 1.13 | [7] 0.985 and 0.976 | S. cerevisiae deletion strains, locus YHR079C, strain IRE1 (second series), stronger effect = lower value 0.981 | S. cerevisiae deletion strains, locus YHR079C, strain IRE1, stronger effect = lower value 0.985 | S. cerevisiae deletion strains, locus YHR094C, strain hxt1, stronger effect = lower value 0.972 | S. cerevisiae deletion strains, locus YHR129C, strain ARP1, stronger effect = lower value 0.989 | S. cerevisiae deletion strains, locus YHR200W, strain rpn10, stronger effect = lower value 0.992 | S. cerevisiae deletion strains, locus YIL066C, strain RNR3, stronger effect = lower value 0.99 | S. cerevisiae deletion strains, locus YIL073C, strain SPO22, stronger effect = lower value 0.722 | S. cerevisiae deletion strains, locus YIR030C, strain dcg1, stronger effect = lower value 0.99 | S. cerevisiae deletion strains, locus YJL095W, strain BCK1, stronger effect = lower value 0.977 and 1.02 | S. cerevisiae deletion strains, locus YJL134W, strain LCB3, stronger effect = lower value 0.995 | S. cerevisiae deletion strains, locus YJL168C, strain set2, stronger effect = lower value 0.991 | S. cerevisiae deletion strains, locus YJL187C, strain SWE1 (second series), stronger effect = lower value 0.964 | [8] 1 | S. cerevisiae deletion strains, locus YJR066W, strain TOR1, stronger effect = lower value 0.931 | [9] 0.995 and 1 | S. cerevisiae deletion strains, locus YKL009W, strain mrt4, stronger effect = lower value 0.991 | S. cerevisiae deletion strains, locus YKL068W, stronger effect = lower value 0.977 | S. cerevisiae deletion strains, locus YKL085W, strain MDH1 (second series), stronger effect = lower value 0.985 | S. cerevisiae deletion strains, locus YKL085W, strain MDH1, stronger effect = lower value 0.985 | S. cerevisiae deletion strains, locus YKL190W, strain CNB1, stronger effect = lower value 0.988 | S. cerevisiae deletion strains, locus YKR001C, strain vps1, stronger effect = lower value 0.971 | [10] 0.973 | S. cerevisiae deletion strains, locus YLR058C, strain SHM2, stronger effect = lower value 0.985 | S. cerevisiae deletion strains, locus YLR102C, strain apc9, stronger effect = lower value 0.991 | S. cerevisiae deletion strains, locus YLR113W, strain HOG1, stronger effect = lower value 1.05 | [11] 0.96 | S. cerevisiae deletion strains, locus YLR268W, strain sec22, stronger effect = lower value 0.928 | S. cerevisiae deletion strains, locus YLR330W, strain CHS5, stronger effect = lower value 0.991 | S. cerevisiae deletion strains, locus YLR342W, strain FKS1 (second series), stronger effect = lower value 1.04 | S. cerevisiae deletion strains, locus YLR371W, strain rom2, stronger effect = lower value 0.979 | S. cerevisiae deletion strains, locus YLR418C, strain cdc73, stronger effect = lower value 1.01 | S. cerevisiae deletion strains, locus YML016C, strain PPZ1, stronger effect = lower value 0.988 | S. cerevisiae deletion strains, locus YML124C, strain tub3, stronger effect = lower value 0.986 | S. cerevisiae deletion strains, locus YMR078C, strain ctf18, stronger effect = lower value 0.999 | S. cerevisiae deletion strains, locus YMR223W, strain ubp8, stronger effect = lower value 1.03 | [12] 0.978 and 0.977 | S. cerevisiae deletion strains, locus YMR307W, strain GAS1, stronger effect = lower value 1.12 and 0.988 | S. cerevisiae deletion strains, locus YNL067W, strain RPL9B, stronger effect = lower value 0.972 | S. cerevisiae deletion strains, locus YNL128W, strain TEP1, stronger effect = lower value 1.01 | [13] 0.971 and 1.03 | S. cerevisiae deletion strains, locus YNL175C, strain NOP13, stronger effect = lower value 1 | S. cerevisiae deletion strains, locus YNL183C, strain NPR1, stronger effect = lower value 0.959 | S. cerevisiae deletion strains, locus YNL197C, strain WHI3, stronger effect = lower value 0.988 | S. cerevisiae deletion strains, locus YNL224C, strain SQS1, stronger effect = lower value 0.98 | S. cerevisiae deletion strains, locus YNL233W, strain BNI4, stronger effect = lower value 0.98 | S. cerevisiae deletion strains, locus YNL250W, strain rad50, stronger effect = lower value 0.962 | S. cerevisiae deletion strains, locus YNL271C, strain bni1, stronger effect = lower value 0.977 | S. cerevisiae deletion strains, locus YNL298W, strain CLA4, stronger effect = lower value 0.981 | S. cerevisiae deletion strains, locus YNL307C, strain MCK1, stronger effect = lower value 0.975 | [14] 0.988 and 0.982 | S. cerevisiae deletion strains, locus YNR052C, strain pop2, stronger effect = lower value 0.995 | S. cerevisiae deletion strains, locus YOL006C, strain TOP1, stronger effect = lower value 0.776 | S. cerevisiae deletion strains, locus YOL012C, strain htz1 0.74 | S. cerevisiae deletion strains, locus YOL147C, strain pex11, stronger effect = lower value 0.982 | S. cerevisiae deletion strains, locus YOR061W, strain CKA2, stronger effect = lower value 0.996 | S. cerevisiae deletion strains, locus YOR069W, strain VPS5, stronger effect = lower value 0.996 | S. cerevisiae deletion strains, locus YOR083W, strain WHI5 (second series), stronger effect = lower value 0.915 | S. cerevisiae deletion strains, locus YOR136W, strain idh2, stronger effect = lower value 0.996 | S. cerevisiae deletion strains, locus YOR144C, strain elg1, stronger effect = lower value 0.996 | S. cerevisiae deletion strains, locus YOR184W, strain ser1, stronger effect = lower value 0.953 | S. cerevisiae deletion strains, locus YOR231W, strain MKK1, stronger effect = lower value 0.989 | S. cerevisiae deletion strains, locus YOR316C, strain cot1, stronger effect = lower value 0.979 | [15] 1.03 | [16] 0.997 | S. cerevisiae deletion strains, locus YPL256C, strain CLN2, stronger effect = lower value 0.974 | S. cerevisiae deletion strains, locus YPR119W, strain clb2, stronger effect = lower value 0.979 | S. cerevisiae deletion strains, locus YPR141C, strain kar3, stronger effect = lower value 0.991 | S. cerevisiae deletion strains, locus YPR163C, strain tif3, stronger effect = lower value 0.984 | S. cerevisiae deletion strains, locus YPR167C, strain met16, stronger effect = lower value 0.982 | S. cerevisiae deletion strains, strain wtn01, stronger effect = lower value 0.993 | [17] 1.01
